{"source": "PubChem BioAssay (NCI)", "key": {"[1]": {"experiment": "NCI Yeast Anticancer Drug Screen. Data for the rad52 strain (AID 147);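 note: 0% = growth of vehicle-treated control cultures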", "settings": "S. cerevisiae rad52 mutant growth inhibition, stronger effect = higher value", "procedure,_shortened": "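Screen used a yeast mutant impaired in DNA repair. After compound exposure, growth was measured. Values reflect inhibition compared with vehicle-treated cells.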"}, "[2]": {"experiment": "NCI Yeast Anticancer Drug Screen. Data for the wt1 strain (AID 149);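 note: 0% = growth of vehicle-treated wt1 cultures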", "settings": "S. cerevisiae wt1 strain (SPY 50644) growth inhibition, stronger effect = higher value", "procedure,_shortened": "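Yeast wt1 strain exposed to compounds; growth inhibition measured relative to vehicle-treated controls.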"}, "[3]": {"experiment": "NCI Yeast Anticancer Drug Screen. Data for the rad50EPP+ strain (AID 151);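 note: 0% = growth of vehicle-treated control cultures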", "settings": "S. cerevisiae rad50 mutant strain, stronger effect = higher value", "procedure,_shortened": "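Exposing the rad50EPP+ strain to each compound, growth was compared with vehicle-only cultures to give inhibition.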"}, "[4]": {"experiment": "NCI Yeast Anticancer Drug Screen. Data for the mgt1 strain (AID 153)", "settings": "S. cerevisiae mgt1 mutant growth inhibition, stronger effect = higher value", "procedure,_shortened": "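Genetically defined yeast (mgt1) treated with compound; inhibition of growth expressed against vehicle-treated controls.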"}, "[5]": {"experiment": "NCI Yeast Anticancer Drug Screen. Data for the rad50 strain (AID 155);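 note: 0% = growth of vehicle-only cultures of the same strain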", "settings": "S. cerevisiae rad50 strain growth inhibition, stronger effect = higher value", "procedure,_shortened": "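Yeast carrying a defined DNA repair defect were exposed to test compounds, and growth was compared with vehicle-treated controls to give percent inhibition.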"}, "[6]": {"experiment": "NCI Yeast Anticancer Drug Screen. Data for the mec2-1 strain (AID 157)", "settings": "S. cerevisiae mec2-1 strain, stronger effect = higher value", "procedure,_shortened": "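Readout is yeast growth inhibition, normalised to vehicle-treated controls, in the mec2-1 strain exposed to compound.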"}, "[7]": {"experiment": "NCI Yeast Anticancer Drug Screen. Data for the rad14 strain (AID 159);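 note: 0% = growth of vehicle-treated control cultures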", "settings": "S. cerevisiae rad14 strain growth inhibition, stronger effect = higher value", "procedure,_shortened": "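Yeast cells carrying a defined DNA-repair defect were exposed to compounds, and growth inhibition was calculated relative to vehicle-treated control cultures.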"}, "[8]": {"experiment": "NCI Yeast Anticancer Drug Screen. Data for the sgs1 mgt1 strain (AID 161);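 note: 0% = growth of cultures given vehicle only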", "settings": "S. cerevisiae sgs1 mgt1 strain, stronger effect = higher value", "procedure,_shortened": "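Yeast cells carrying a defined DNA-repair defect were exposed to test compounds. Growth inhibition was measured relative to vehicle-treated controls.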"}, "[9]": {"experiment": "NCI Yeast Anticancer Drug Screen. Data for the CLN2oe strain (AID 163);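 note: 0% = growth of vehicle-only control cultures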", "settings": "S. cerevisiae CLN2oe strain, stronger effect = higher value", "procedure,_shortened": "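Values reflect how much compound exposure reduced yeast growth, referenced to vehicle-exposed cells. Assay organism is a strain with a defined genetic change affecting cell-cycle control.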"}, "[10]": {"experiment": "NCI Yeast Anticancer Drug Screen. Data for the cln2 rad14 strain (AID 165);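 note: 0% = growth equal to vehicle treated cultures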", "settings": "S. cerevisiae cln2 rad14 strain, at 50.0 µM, stronger effect = higher value", "procedure,_shortened": "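Relative to vehicle controls, growth inhibition of compound-treated cln2 rad14 yeast was recorded.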"}, "[11]": {"experiment": "NCI Yeast Anticancer Drug Screen. Data for the bub3 strain (AID 167)", "settings": "S. cerevisiae bub3 mutant strain, stronger effect = higher value", "procedure,_shortened": "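Compounds were applied to a genetically altered yeast strain carrying a cell-cycle control defect. Growth inhibition was scored against vehicle-treated controls.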"}, "[12]": {"experiment": "NCI Yeast Anticancer Drug Screen. Data for the wt2 strain (AID 169);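 note: 0% = growth of vehicle-treated yeast cultures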", "settings": "S. cerevisiae wt2 strain growth inhibition, stronger effect = higher value", "procedure,_shortened": "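Values express reduction in yeast growth under compound treatment, referenced to vehicle-treated cells.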"}, "[13]": {"experiment": "NCI Yeast Anticancer Drug Screen. Data for the mlh1 strain (AID 171);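 note: 0% = growth of vehicle-treated control cultures of the same strain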", "settings": "S. cerevisiae mlh1 strain growth inhibition, stronger effect = higher value", "procedure,_shortened": "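Steps: expose the defined-mutant yeast strain to compound; expose a parallel culture to vehicle; measure growth; express compound effect as inhibition relative to the vehicle culture.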"}, "[14]": {"experiment": "NCI Yeast Anticancer Drug Screen. Data for the sgs1 strain (AID 173);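 note: 0% = growth of vehicle-only control cultures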", "settings": "S. cerevisiae sgs1 mutant, stronger effect = higher value", "procedure,_shortened": "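Treat defined-mutant yeast with compound; measure growth; calculate inhibition relative to vehicle-treated cells.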"}, "[15]": {"experiment": "NCI Yeast Anticancer Drug Screen. Data for the mlh1 rad18 strain (AID 175)", "settings": "S. cerevisiae mlh1 rad18 strain growth inhibition, stronger effect = higher value", "procedure,_shortened": "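Test agents were incubated with a yeast strain of defined genotype (DNA damage repair defect). Inhibition of growth was derived by comparison with vehicle-exposed cultures.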"}, "[16]": {"experiment": "NCI Yeast Anticancer Drug Screen. Data for the rad18 strain (AID 177)", "settings": "S. cerevisiae rad18 mutant growth inhibition, stronger effect = higher value", "procedure,_shortened": "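A genetically defined yeast mutant impaired in DNA damage repair was treated with test compounds, then its growth was measured against cultures receiving vehicle alone.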"}, "[17]": {"settings": "at 5.0 µM (retest, dose inferred, filed as 0.5)"}, "[18]": {"settings": "at 50.0 µM (retest, dose inferred, filed as 5.0)"}}, "note": "Several values for one entry are separate records, joined by “and”; a condition that tells them apart may be missing. Equal entries are not always repeated. This is part of a sample that, as a whole, favours compounds with a hit. Of some 79,000 tested, about 15% had one in any assay. More than one record can exist for a structure, and the calls need not agree. Activity calls are given as the source filed them. Cut-off read from the data, not from the text of the source: active = growth inhibition above about 70%; inactive = the rest."}
{"molecule": "Oc1cccc2cccnc12", "values": [{"measurement": "growth inhibition", "setting": "[1]; at 1.2 µM", "result": "20% (inactive)"}, {"measurement": "growth inhibition", "setting": "[1]; at 3.7 µM", "result": "91% (active)"}, {"measurement": "growth inhibition", "setting": "[1]; at 11.0 µM", "result": "93% (active)"}, {"measurement": "growth inhibition", "setting": "[1]; at 33.0 µM", "result": "94% (active)"}, {"measurement": "growth inhibition", "setting": "[1]; at 100.0 µM", "result": "96% (active)"}, {"measurement": "growth inhibition", "setting": "[2]; at 1.2 µM", "result": "27% (inactive)"}, {"measurement": "growth inhibition", "setting": "[2]; at 3.7 µM", "result": "95% (active)"}, {"measurement": "growth inhibition", "setting": "[2]; at 11.0 µM", "result": "99% (active)"}, {"measurement": "growth inhibition", "setting": "[2]; at 33.0 µM", "result": "99% (active)"}, {"measurement": "growth inhibition", "setting": "[2]; at 100.0 µM", "result": "98% (active)"}, {"measurement": "growth inhibition", "setting": "[3]; at 1.2 µM", "result": "-11% (inactive)"}, {"measurement": "growth inhibition", "setting": "[3]; at 3.7 µM", "result": "93% (active)"}, {"measurement": "growth inhibition", "setting": "[3]; at 11.0 µM", "result": "94% (active)"}, {"measurement": "growth inhibition", "setting": "[3]; at 33.0 µM", "result": "94% (active)"}, {"measurement": "growth inhibition", "setting": "[3]; at 100.0 µM", "result": "95% (active)"}, {"measurement": "growth inhibition", "setting": "[4]; at 1.2 µM", "result": "4% (inactive)"}, {"measurement": "growth inhibition", "setting": "[4]; at 3.7 µM", "result": "91% (active)"}, {"measurement": "growth inhibition", "setting": "[4]; at 11.0 µM", "result": "96% (active)"}, {"measurement": "growth inhibition", "setting": "[4]; at 33.0 µM", "result": "98% (active)"}, {"measurement": "growth inhibition", "setting": "[4]; at 100.0 µM", "result": "97% (active)"}, {"measurement": "growth inhibition", "setting": "[5]; at 1.2 µM", "result": "18% (inactive)"}, {"measurement": "growth inhibition", "setting": "[5]; at 3.7 µM", "result": "85% (active)"}, {"measurement": "growth inhibition", "setting": "[5]; [17]", "result": "78% (active) and 97% (active) and 96% (active)"}, {"measurement": "growth inhibition", "setting": "[5]; at 11.0 µM", "result": "97% (active)"}, {"measurement": "growth inhibition", "setting": "[5]; at 33.0 µM", "result": "97% (active)"}, {"measurement": "growth inhibition", "setting": "[5]; [18]", "result": "99% (active)"}, {"measurement": "growth inhibition", "setting": "[5]; at 50.0 µM", "result": "99.1% (active) [middle of 4 runs]"}, {"measurement": "growth inhibition", "setting": "[5]; at 100.0 µM", "result": "96% (active)"}, {"measurement": "growth inhibition", "setting": "[6]; at 1.2 µM", "result": "6% (inactive)"}, {"measurement": "growth inhibition", "setting": "[6]; at 3.7 µM", "result": "85% (active)"}, {"measurement": "growth inhibition", "setting": "[6]; at 11.0 µM", "result": "97% (active)"}, {"measurement": "growth inhibition", "setting": "[6]; at 33.0 µM", "result": "99% (active)"}, {"measurement": "growth inhibition", "setting": "[6]; [18]", "result": "99% (active) and 100% (active)"}, {"measurement": "growth inhibition", "setting": "[6]; at 50.0 µM", "result": "99.1% (active) [middle of 4 runs]"}, {"measurement": "growth inhibition", "setting": "[6]; at 100.0 µM", "result": "98% (active)"}, {"measurement": "growth inhibition", "setting": "[7]; at 1.2 µM", "result": "22% (inactive)"}, {"measurement": "growth inhibition", "setting": "[7]; at 3.7 µM", "result": "85% (active)"}, {"measurement": "growth inhibition", "setting": "[7]; at 11.0 µM", "result": "98% (active)"}, {"measurement": "growth inhibition", "setting": "[7]; at 33.0 µM", "result": "98% (active)"}, {"measurement": "growth inhibition", "setting": "[7]; at 100.0 µM", "result": "98% (active)"}, {"measurement": "growth inhibition", "setting": "[8]; [18]", "result": "-41% (inactive) and 100% (active) and 99% (active)"}, {"measurement": "growth inhibition", "setting": "[8]; at 50.0 µM", "result": "95.5% (active) [middle of 5 runs]"}, {"measurement": "growth inhibition", "setting": "[9]; at 1.2 µM", "result": "-19% (inactive)"}, {"measurement": "growth inhibition", "setting": "[9]; at 3.7 µM", "result": "86% (active)"}, {"measurement": "growth inhibition", "setting": "[9]; at 11.0 µM", "result": "84% (active)"}, {"measurement": "growth inhibition", "setting": "[9]; at 33.0 µM", "result": "94% (active)"}, {"measurement": "growth inhibition", "setting": "[9]; at 100.0 µM", "result": "92% (active)"}, {"measurement": "growth inhibition", "setting": "[10]", "result": "95.5% (active) [middle of 5 runs]"}, {"measurement": "growth inhibition", "setting": "[11]; at 1.2 µM", "result": "-2% (inactive)"}, {"measurement": "growth inhibition", "setting": "[11]; at 3.7 µM", "result": "63% (inactive)"}, {"measurement": "growth inhibition", "setting": "[11]; at 11.0 µM", "result": "97% (active)"}, {"measurement": "growth inhibition", "setting": "[11]; at 33.0 µM", "result": "98% (active)"}, {"measurement": "growth inhibition", "setting": "[11]; [18]", "result": "-8% (inactive) and 100% (active) and 99% (active)"}, {"measurement": "growth inhibition", "setting": "[11]; at 50.0 µM", "result": "98.7% (active) [middle of 5 runs]"}, {"measurement": "growth inhibition", "setting": "[11]; at 100.0 µM", "result": "98% (active)"}, {"measurement": "growth inhibition", "setting": "[12]; at 1.2 µM", "result": "17% (inactive)"}, {"measurement": "growth inhibition", "setting": "[12]; at 3.7 µM", "result": "84% (active)"}, {"measurement": "growth inhibition", "setting": "[12]; at 11.0 µM", "result": "90% (active)"}, {"measurement": "growth inhibition", "setting": "[12]; at 33.0 µM", "result": "95% (active)"}, {"measurement": "growth inhibition", "setting": "[12]; at 100.0 µM", "result": "98% (active)"}, {"measurement": "growth inhibition", "setting": "[13]; at 1.2 µM", "result": "1% (inactive)"}, {"measurement": "growth inhibition", "setting": "[13]; at 3.7 µM", "result": "74% (active)"}, {"measurement": "growth inhibition", "setting": "[13]; at 11.0 µM", "result": "97% (active)"}, {"measurement": "growth inhibition", "setting": "[13]; at 33.0 µM", "result": "98% (active)"}, {"measurement": "growth inhibition", "setting": "[13]; at 100.0 µM", "result": "98% (active)"}, {"measurement": "growth inhibition", "setting": "[14]; at 1.2 µM", "result": "47% (inactive)"}, {"measurement": "growth inhibition", "setting": "[14]; at 3.7 µM", "result": "94% (active)"}, {"measurement": "growth inhibition", "setting": "[14]; at 11.0 µM", "result": "97% (active)"}, {"measurement": "growth inhibition", "setting": "[14]; at 33.0 µM", "result": "98% (active)"}, {"measurement": "growth inhibition", "setting": "[14]; at 100.0 µM", "result": "97% (active)"}, {"measurement": "growth inhibition", "setting": "[15]; [17]", "result": "75% (active) [middle of 5 runs]"}, {"measurement": "growth inhibition", "setting": "[15]; [18]", "result": "99% (active) and 96% (active)"}, {"measurement": "growth inhibition", "setting": "[15]; at 50.0 µM", "result": "98.2% (active) [middle of 4 runs]"}, {"measurement": "growth inhibition", "setting": "[16]; at 1.2 µM", "result": "30% (inactive)"}, {"measurement": "growth inhibition", "setting": "[16]; at 3.7 µM", "result": "95% (active)"}, {"measurement": "growth inhibition", "setting": "[16]; at 11.0 µM", "result": "97% (active)"}, {"measurement": "growth inhibition", "setting": "[16]; at 33.0 µM", "result": "97% (active)"}, {"measurement": "growth inhibition", "setting": "[16]; at 100.0 µM", "result": "97% (active)"}]}
